Laboratory results as given in PubChem BioAssay (NCATS).
Inconclusive results are not listed. A number with no mark means an inactive call. Calls come from the whole dose curve; as a rule, active = well fitted cell-killing curve with a large enough effect; inconclusive = small, poorly fitted or top-dose-only effect, or effect the other way; inactive = flat fitted curve, though single readings scatter.

Each molecule was assayed on CAOV3 (assay: Primary qHTS to identify gynecologic anti-cancer compounds using libraries of approved drugs and bioactive compounds (AID 1345084; note: nearly all actives have a fitted effect of over 55% in size)). Conditions: Gynecologic cancer cell panel viability, ATPlite luminescence, 48 h; series mostly up to 57.5 µM; activity change, negative = cytotoxicity: at the top concentration.
Summary of the method: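 Five-concentration response, 48 h; readout is ATP-driven luciferase luminescence.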
% is set by controls: 0 for no effect and ±100 for the full control effect.

| Compound | activity change, negative = cytotoxicity |
| --- | --- |
| Nc1ccc(N)c([N+](=O)[O-])c1 | 7.12% [at 116 µM] |
| CC(C)n1cnc2c(Nc3cccc(Cl)c3)nc(NCCO)nc21 | -23.6% |
| O=C(CC1NCCC[C@H]1O)Cn1cnc2cc(Br)c(Cl)cc2c1=O (stereo partly specified) | 0.177% |
| Cc1c(C(=O)NCCCO)cnn1-c1nc(-c2cccc(C(F)(F)F)c2)cs1 | -21.3% |
| CC[C@H](C)[C@H]1O[C@]2(CC[C@@H]1C)C[C@@H]1C[C@@H](C/C=C(\C)[C@@H](O[C@H]3C[C@H](OC)[C@@H](O[C@H]4C[C@H](OC)[C@@H](O)[C@H](C)O4)[C@H](C)O3)[C@@H](C)/C=C/C=C3\CO[C@@H]4[C@H](O)C(C)=C[C@@H](C(=O)O1)[C@]34O)O2 | -7.85% |
| O=C(Nc1cccc(C(F)(F)F)c1)c1ccccc1NCc1ccncc1 | 1.77% |
| c1ccc(-c2cnc(Nc3ccc(OCCN4CCCC4)cc3)s2)cc1 | -21.1% |
| C=C1C(=O)O[C@@H]2/C=C(/C)CC3C=C(C[C@H](OC(=O)/C(C)=C\C)[C@@H]12)C(=O)O3 (stereo partly specified) | -9.37% [at 38.5 µM] |
| CC1(C)SC2C(NC(=O)[C@H](NC(=O)N3CCNC3=O)c3ccccc3)C(=O)N2C1C(=O)O (stereo partly specified) | 4.4% |
| CC1(C)SC2C(NC(=O)[C@H](C(=O)O)c3ccsc3)C(=O)N2C1C(=O)O (stereo partly specified) | 13.9% |
| COc1ccc(-c2nc(-c3cc(C(F)(F)F)cc(C(F)(F)F)c3)n(Cc3ccc(C(N)=O)cc3)c2-c2ccc(OC)cc2)cc1 | -3% |
| CNc1cc(OC)c(C(=O)N[C@@H]2CCN(Cc3ccccc3)[C@@H]2C)cc1Cl | -0.341% |
| CN([C@H]1c2cc(OCCCC(F)(F)F)ccc2OC(C)(C)[C@@H]1O)S(C)(=O)=O | 6.03% |
| CC(=O)Nc1ccc(C(=O)Nc2ccccc2N)cc1 | -6.49% [at 25.3 µM] |
| C[C@H](NC(=O)C(C)(C)Oc1ccc(C(F)(F)F)cn1)[C@@H](Cc1ccc(Cl)cc1)c1cccc(C#N)c1 | -2.25% |
| CN(C)CC(=O)Nc1ccc2[nH]c(=O)c3ccccc3c2c1 | 4.43% |
| CC(CCC1(O)OC2CC3C4CC=C5CC(O[C@@H]6O[C@H](CO)[C@@H](O[C@@H]7O[C@H](CO)[C@@H](O)[C@H](O)[C@H]7O)[C@H](O)[C@H]6O[C@@H]6O[C@@H](C)[C@H](O)[C@@H](O)[C@H]6O)CCC5(C)C4CCC3(C)C2C1C)CO[C@@H]1O[C@H](CO)[C@@H](O)[C@H](O)[C@H]1O (stereo partly specified) | -3.93% [at 11.6 µM] |
| CCCCC(=O)N(Cc1ccc(-c2ccccc2-c2nn[nH]n2)cc1)C(C(=O)O)C(C)C (stereo unspecified) | -16% |
| COc1ccc(C2(CNC(=O)[C@](C)(Cc3c[nH]c4ccccc34)NC(=O)Nc3ccc([N+](=O)[O-])cc3)CCCCC2)nc1 | -0.2% |
| CCN(CC)Cc1cccc(/C=C/c2nc3ccc(F)cc3c(=O)n2-c2ccccc2Cl)n1 | -26.6% |
| C=C(C(=O)O)C1CC2=C(C)C(=O)CC2C(C)CC1O (stereo unspecified) | -25.4% |
